Compound activity as filed in PubChem BioAssay.
The entries come from a sample that favours hits as a whole.
GAA glycogen mod = qHTS Assay for Inhibitors and Activators of Human alpha-Glucosidase Cleavage of Glycogen; Lysosomal alpha-glucosidase (Homo sapiens), P10253; recombinant GAA, glycogen substrate, Amplex Red glucose oxidase fluorescence; Potency, µM (series often up to 76.4 µM), inactives show top-dose activity change, negative = inhibition, hits mostly inhibitors; 0.38% of 300,000 active; AID 2100, 2009;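 also: potency is read from the fitted curve at half-maximal effect; 0% = full enzyme reaction and -100% = no-enzyme basal signal; the screen sought inhibitors and activators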
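Natural-substrate format: glycogen cleavage by 4 nM human enzyme, glucose read by Amplex Red coupling (Ex 573, Em 610 nm). Normalized to enzyme and no-enzyme controls.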
GAA inh = qHTS Assay for Inhibitors of Human alpha-Glucosidase as a Potential Chaperone Treatment of Pompe Disease; AID 1466, 2008; 0.005% of 200,000 active; Lysosomal alpha-glucosidase (Homo sapiens), P10253; Potency, µM (highest dose often 76.9 µM), for inactives: at the top dose activity change, negative = inhibition, actives largely listed as inhibitors; purified human GAA, 4-MU-alpha-glucoside fluorescence;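 also: potency is read from the fitted curve at half-maximal effect; plate controls were uninhibited enzyme wells for no effect and no-enzyme background for full effect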
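AC50 values come from Hill fits of compound titrations (up to 77 uM) against 4 nM human enzyme. Substrate 4-methylumbelliferyl-alpha-D-pyranoside at 400 uM, pH 5.0 citrate buffer, 20 min room temperature; fluorescence Ex 365/Em 440 after alkaline stop.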
GLA inh pH 4.5 = qHTS Assay for Inhibitors of Human alpha-Galactosidase at pH 4.5; 230,000 tested, under 10 active; purified enzyme, 4-MU-alpha-Gal fluorescence, pH 4.5; activity change, negative = inhibition, % at 105 µM; AID 1467, 2008;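 also: 0% = full activity with enzyme and -100% = basal without enzyme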
GLA spleen mod = qHTS Assay for Inhibitors and Activators of Human alpha-Galactosidase From Spleen Homogenate; 0.008% of 240,000 active; Potency, µM (doses to about 80 µM), for the others: at the highest dose activity change, negative = inhibition, most hits filed as inhibitors; human spleen homogenate, 4MU-alpha-Gal fluorescence, 40 min; AID 2107, 2009;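 also: potency is read from the fitted curve at half-maximal effect; 0% = enzyme with vehicle and -100% = no enzyme basal signal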
Target sequence (P06280 32-429 limits assumed): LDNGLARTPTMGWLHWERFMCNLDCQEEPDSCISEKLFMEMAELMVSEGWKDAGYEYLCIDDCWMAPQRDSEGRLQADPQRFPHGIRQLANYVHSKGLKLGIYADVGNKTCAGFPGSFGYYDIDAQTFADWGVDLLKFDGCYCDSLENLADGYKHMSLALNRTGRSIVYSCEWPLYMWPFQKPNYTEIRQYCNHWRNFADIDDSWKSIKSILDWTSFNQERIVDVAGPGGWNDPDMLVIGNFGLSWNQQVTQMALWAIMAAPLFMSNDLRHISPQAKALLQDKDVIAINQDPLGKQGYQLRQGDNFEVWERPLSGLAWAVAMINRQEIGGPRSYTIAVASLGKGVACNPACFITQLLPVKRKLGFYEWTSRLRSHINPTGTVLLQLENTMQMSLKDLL
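Spleen homogenate 1 ug + cpd (titration) + 4-MU-alpha-D-galactopyranoside 1 mM; 37C 40 min; 50 mM citrate/phosphate pH 5.0, 0.01% Tween-20; stop pH 10; fluorescence 365/440; AC50 via Hill.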
aGlu spleen mod = qHTS Assay for Inhibitors and Activators of Human alpha-Glucosidase From Spleen Homogenate | Lysosomal alpha-glucosidase (Homo sapiens), P10253 | Potency, µM (series often up to 79.9 µM), without a hit: at the top dose activity change, negative = inhibition, actives largely listed as inhibitors | human spleen homogenate, 4-MU-alpha-glucoside fluorescence | AID 2112, 2009 | 0.006% of 240,000 active;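 also: potency is read from the fitted curve at half-maximal effect; 0% = enzyme with vehicle and -100% = no enzyme basal signal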
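AC50 values come from Hill-equation fits of concentration-response data, normalized to no-enzyme and full-activity controls. Enzyme source: 1 ug human spleen homogenate; 1 mM fluorogenic 4-MU glucoside, pH 5.0 citrate buffer, 37 C, 40 min.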
Active calls of the source: *; ? = inconclusive; / = not tested or not shown; [ ] = dose if it differs, or a comment. Calls follow the shape of the dose curve; as a rule, active = well fitted curve in the direction sought with a large enough effect; inconclusive = small, poorly fitted or top-dose-only effect, or another doubt; inactive = no such curve, though single readings can be large; an effect the other way counts as inactive or inconclusive.

SMILES	GAA glycogen mod	GAA inh	GLA inh pH 4.5	GLA spleen mod	aGlu spleen mod
CCCC(=O)NC(=S)Nc1cccc2c(O)cccc12	8.9µM*	-4%	5	2%	8%
COCCCNC(=S)NCCc1ccc(F)cc1	2%	1%	-9	5%	6%
COc1cc(-c2nc3sccn3c2Nc2c(C)cccc2C)ccc1O	-18%[76.3 µM]	/	/	/	/
Cc1cc(C(F)(F)F)nn1CC(=O)NNC(=S)Nc1ccc(Cl)cc1	-5%	-4%	6	6%	1%
Clc1ccc(-c2nc3cnccn3c2Nc2ccc3c(c2)OCO3)cc1	?	-1%	-1	8%	1%
COc1ccc(-c2nc3cccc(C)n3c2NCC2CCCO2)cc1O (centres undefined)	-6%	11%	5	-9%	-1%
O=C1CCCC/C1=C\Nc1ccc(O)cc1	8.8µM*	-14%	5	4%	-5%
Cc1ccc(C(=O)NNc2cc(N3CCCC3)nc(N3CCCC3)n2)cc1	28µM*	6%	6	11%	0%
CC(=O)Oc1c(C)cccc1C(=O)O	/	/	2	2%	-8%
CC(C)(CCCCCCCCCCC(C)(C)CC(=O)O)CC(=O)O	/	/	/	0%	-5%
C/C=C(/C)C#N	/	/	/	2%	3%
Cc1ccc(-n2c(CNc3cccc(Cl)c3)n[nH]c2=S)cc1	28µM*	-3%	10	-2%	-2%
Cc1cc(C)c(NC(=O)Nc2sc3nc4n(c(=O)c3c2C)CCC(C)CC4)c(C)c1 (centres undefined)	-11%[76.3 µM]	/	/	/	/
Nc1ccc(-c2n[nH]c(=O)c3ccccc23)cc1N	18µM*	?	-10	-5%	-12%
COc1ccc(C(=O)CCNc2ccc(F)cc2)cc1	-5%	/	6	-7%	-4%
S=C(Nc1ccc(Nc2ccccc2)cc1)N1CCN(c2ncccn2)CC1	8.9µM*	2%	-3	2%	-7%
C=C[C@@]1(C)CC[C@H]2C(=CC[C@@H]3[C@]2(C)CCC[C@@]3(C)C(=O)O)C1	/	/	/	17%	2%
Oc1ccc(Cl)cc1C=Nc1ccc2c3c(cccc13)CC2	0%	9%	-15	8%	4%
N/N=c1\sc2ccccc2n1-c1ccccc1	20µM*	-3%	-19	-11%	-7%
S=C(Nc1ccccc1)N1CCC(C2CCN(C(=S)Nc3ccccc3)CC2)CC1	-8%	0%	-11	5%	0%
COc1ccc(Cn2c(C)nnc2-c2cnn(C)c2N)cc1	-1%	5%	12	28µM*	?
CCOC(=O)c1c(N)sc2c1CCC(C)C2 (centres undefined)	?	-3%	-15	2%	1%
CCOC(=O)Cc1csc(NC(=O)NC2(C(F)(F)F)Oc3ccc(Cl)cc3O2)n1 (centres undefined)	11µM*	-1%	-3	-5%	-1%
Cc1ccc2sc(NNC(=O)C3=COCCO3)nc2c1C	6.3µM*	-3%	-5	6%	10%
COc1ccc(C(C)=O)c2c(O)cccc12	40µM*	0%	-1	7%	9%
SMILES	GAA glycogen mod	GAA inh	GLA inh pH 4.5	GLA spleen mod	aGlu spleen mod
COC(=O)NC(c1ccccc1)C(C#N)C(=O)OC (centres undefined)	/	/	/	-7%[17.5 µM]	-7%[17.4 µM]
O=c1cc(-c2ccccc2)oc2c(O)c(O)ccc12	/	/	-11	22%	16%
FC(F)(F)c1ccc2c(c1)NCC1CCCN21 (centres undefined)	6.3µM*	3%	5	8%	5%
CC(C)C(=O)SCCCCCCC(=O)Nc1nc(-c2ccccc2)cs1	/	/	/	-19%	-6%
COC(=O)c1cc(NCc2cccs2)ccc1N1CCOCC1	?	-9%	-8	4%	8%
CCCC[C@H](NC(C)=O)C(=O)N[C@H]1CC(=O)NCCCC[C@@H](C(N)=O)NC(=O)[C@H](Cc2c[nH]c3ccccc23)NC(=O)[C@H](CCCN=C(N)N)NC(=O)[C@@H](Cc2ccccc2)NC(=O)[C@H](Cc2cnc[nH]2)NC1=O	/	/	/	13%	3%
COc1cc(/C=N\NC(=O)c2c(C)nc3cc(C)ccn23)ccc1O	11µM*	-4%	0	-22%	?
CN1C(=O)/C(=C/C=C2\SCCN2C)SC1=S	2%	-3%	-9	0%	-3%
C/C(=N\N1CCN(C)CC1)c1ccc(OC(F)F)cc1	?	-3%	1	-3%	-1%
Cc1ccc(C[C@H](C(=O)O)N2C(=O)c3ccc(C(=O)O)cc3C2=O)c(C)c1	/	/	/	5%	9%
COc1cc(CN2CCN(C(=O)CC(C)C)CC2)cc(OC)c1O	40µM*	-5%	-6	0%	3%
CC(=O)/C(=N\Nc1ccc(C)cc1)N1CCOCC1	12µM*	-2%	-3	7%	1%
Oc1ccc(/C=N/N2CCN(c3ccccn3)CC2)cc1	11µM*	/	4	-5%	-3%
COc1ccc(CCN2C(=O)CC(Nc3ccc(N4CCOCC4)cc3)C2=O)cc1OC (centres undefined)	16µM*	-1%	8	0%	-5%
CC[C@H](C)[C@H](NC(=O)[C@@H](NC(=O)[C@@H](NC(=O)[C@H](CCC(=O)O)NC(=O)[C@H](CCC(=O)O)NC(=O)[C@H](CCC(=O)O)NC(=O)[C@H](C)NC(=O)[C@@H](N)CC(C)C)C(C)C)C(C)C)C(=O)N[C@@H](CCCNC(=N)N)C(=O)N[C@@H](CO)C(=O)N[C@@H](C)C(=O)N[C@@H](CC(N)=O)C(=O)N[C@@H](Cc1ccccc1)C(=O)N[C@H](C(=O)N[C@@H](CC(=O)O)C(=O)N[C@@H](CC(N)=O)C(=O)O)[C@@H](C)O	/	/	/	-23%	1%
NC(=O)COC(=O)CCCc1c[nH]c2ccccc12	2%	-6%	-5	3%	-1%
CCOC(=O)c1[nH]c2ccccc2c1NC(=S)Nc1cc(C)ccc1C	-19%	0%[15.4 µM]	3	0%	-5%
Cc1ccc(S(=O)(=O)N/N=C/c2ccc(O)cc2O)cc1[N+](=O)[O-]	25µM*	/	2	6%	-1%
Cc1cccc(C=Nc2ccc3c4c(cccc24)CC3)c1O	14µM*	7%	-7	17%	3%
O=C(O)c1cc2c(ccc3ccccc32)o1	28%	-2%	6	40µM*	-12%
O=C[C@@H]1CCCN1C(=O)[C@@H]1CCCN1C(=O)OCc1ccccc1	/	/	/	9%	-6%
CCC[C@H](NC(=O)[C@H](CC(C)C)N(C)C(=O)CNC(=O)[C@@H](NC(=O)[C@H](Cc1ccccc1)NC(=O)[C@H](CCCCN)NC(=O)[C@@H](N)CC(=O)O)C(C)C)C(N)=O	/	/	/	-5%	-3%
